Laboratory results: paper PMC5540273 (PLoS ONE, 2017)

Test system: FER
Conditions: concentration: 1 μM,replicates: in singlicate; n = 1
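Note: KINOMEscan kinase panel screen.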

First: CCN(CC)CCOc1ccc(Nc2ncc3cc(-c4c(Cl)cccc4Cl)c(=O)n(C)c3n2)cc1 [SB-601273]
Second: CCN(CC)CCCCNc1ncc2cc(-c3c(Cl)cccc3Cl)c(NC(=O)NC(C)(C)C)nc2n1
The “%Inh” value of the first is higher: 86% for the first, 10% for the second.

First: Cc1cc(C(=O)Nc2ccc(Oc3ccc4nc(NC(=O)C5CC5)cn4n3)cc2)nn1-c1ccccc1
Second: Cc1ccc(-n2nc(C(C)(C)C)cc2NC(=O)Nc2ccc(OCCN3CCOCC3)c3ccccc23)cc1 [GW839464]
The “%Inh” value of the first is higher: 14% for the first, 0% for the second.

First: Cl.Oc1cc(-c2nc(-c3ccccc3)[nH]c2-c2ccncc2)ccc1Cl [SB-386023]
Second: Cc1ccc2c(-c3ccncc3)c(-c3ccc(F)cc3)nn2c1.Cl [GW461484]
The “%Inh” value of the first is higher: 2% for the first, 0% for the second.

CNC(=O)c1ccccc1Sc1ccc2c(/C=C/c3ccccn3)n[nH]c2c1 and Nc1nc(Nc2ccccc2)cc(-c2ccc3c(N)n[nH]c3c2)n1 [GSK2225749] are the same in “%Inh” value: 0% for the first, 0% for the second.

Compared with CN(C)CC(O)COc1ccc(Nc2nccc(-c3cnn4nc(N5CCOCC5)ccc34)n2)cc1 (centres unmarked) [GW767488], CN(C)CCOc1ccc(-c2cc(-c3c[nH]nc3-c3ccccn3)ccn2)cc1 [GW835314] is higher in “%Inh” value: 11% for the first, 19% for the second.

Compared with Cl.Cl.Nc1nc(-c2ccc3c(N)n[nH]c3c2)cc(N2CCCC(NC(=O)c3ccccc3)C2)n1 (centres unmarked) [GSK2286775], CC(C)Nc1cc(-c2ccc3c(N)n[nH]c3c2)nc(N)n1 [GSK2221681] is higher in “%Inh” value: 0% for the first, 1% for the second.

Going from CCn1c(-c2nonc2N)nc2c(C#CC(C)(C)O)nc(OCCN)cc21.Cl.Cl [GSK902056] to Cc1occc1-c1nc(N)c(OC[C@@H](N)Cc2c[nH]c3ccccc23)cc1-c1cc2c(C)n[nH]c2cn1 [GSK1660450], the “%Inh” value falls from 15% to 6%.

Compared with Cl.Cl.NC[C@H](CC1CCCCC1)NC(=O)c1cc(Br)c(-c2ccnc3[nH]ccc23)s1 [GSK1581427], COc1ccc(C[C@@H](CN)NC(=O)c2cc(Br)c(-c3ccnc4[nH]ccc34)s2)cc1.Cl.Cl [GSK1389063] is lower in “%Inh” value: 41% for the first, 10% for the second.

Compared with C[C@@H]1CCN(C(=O)CC#N)C[C@@H]1N(C)c1ncnc2[nH]ccc12, NC(=O)c1cc(-c2ccccc2)cc2c(C3CCNCC3)c[nH]c12 [GSK301362] is higher in “%Inh” value: 15% for the first, 20% for the second.

Going from C=CC(=O)Nc1cc2c(Nc3ccc(F)c(Cl)c3)ncnc2cc1OCCCN1CCOCC1 [GW781483] to O=C(NCCCN1CCOC1=O)c1cnc(NCc2cc(Cl)ccc2Cl)nc1NC1CCCC1, the “%Inh” value falls from 9% to 7%.

Compared with CC(C)N1C(=O)Cc2cc(Nc3ncc(C(F)(F)F)c(NCc4cccc(S(C)(=O)=O)c4)n3)ccc21, Cl.Cl.NC[C@H](Cc1ccc(C(F)(F)F)cc1)NC(=O)c1cc(Br)c(-c2ccnc3[nH]ccc23)s1 [GSK1487252] is lower in “%Inh” value: 2% for the first, 0% for the second.

Going from Cc1n[nH]c2ccc(-c3cc(OC[C@@H](N)Cc4ccccc4)cnc3-c3ccoc3)cc12.O=C(O)C(F)(F)F.O=C(O)C(F)(F)F [GSK507358] to O=C(NCCNc1ccnc(NCc2ccc(F)cc2)n1)c1cc2ccccc2s1 [GSK1379944], the “%Inh” value falls from 53% to 23%.

Compared with Cc1cc2cn[nH]c2cc1-c1cccc2c(N)c(C(N)=O)nnc12, C[C@H]1Oc2cc(cnc2N)-c2c(nn(C)c2C#N)CN(C)C(=O)c2ccc(F)cc21 is higher in “%Inh” value: 76% for the first, 98.8% for the second.

C[C@@H](Oc1cc(-c2cnn(C3CCNCC3)c2)cnc1N)c1c(Cl)ccc(F)c1Cl was tested, and the “%Inh” value was 65%.

Test system: FES
Conditions: concentration: 1 μM,replicates: in singlicate; n = 1

First: CCN(CC)CCOc1ccc(Nc2ncc3cc(-c4c(Cl)cccc4Cl)c(=O)n(C)c3n2)cc1 [SB-601273]
Second: CCN(CC)CCCCNc1ncc2cc(-c3c(Cl)cccc3Cl)c(NC(=O)NC(C)(C)C)nc2n1
The “%Inh” value of the first is higher: 98.1% for the first, 21% for the second.

Going from Cc1cc(C(=O)Nc2ccc(Oc3ccc4nc(NC(=O)C5CC5)cn4n3)cc2)nn1-c1ccccc1 to Cc1ccc(-n2nc(C(C)(C)C)cc2NC(=O)Nc2ccc(OCCN3CCOCC3)c3ccccc23)cc1 [GW839464], the “%Inh” value falls from 16% to 7%.

First: Cl.Oc1cc(-c2nc(-c3ccccc3)[nH]c2-c2ccncc2)ccc1Cl [SB-386023]
Second: Cc1ccc2c(-c3ccncc3)c(-c3ccc(F)cc3)nn2c1.Cl [GW461484]
The “%Inh” value of the first is higher: 48% for the first, 0% for the second.

CNC(=O)c1ccccc1Sc1ccc2c(/C=C/c3ccccn3)n[nH]c2c1 and Nc1nc(Nc2ccccc2)cc(-c2ccc3c(N)n[nH]c3c2)n1 [GSK2225749] are the same in “%Inh” value: 0% for the first, 0% for the second.

Going from CN(C)CC(O)COc1ccc(Nc2nccc(-c3cnn4nc(N5CCOCC5)ccc34)n2)cc1 (centres unmarked) [GW767488] to CN(C)CCOc1ccc(-c2cc(-c3c[nH]nc3-c3ccccn3)ccn2)cc1 [GW835314], the “%Inh” value falls from 10% to 0%.

Cl.Cl.Nc1nc(-c2ccc3c(N)n[nH]c3c2)cc(N2CCCC(NC(=O)c3ccccc3)C2)n1 (centres unmarked) [GSK2286775] and CC(C)Nc1cc(-c2ccc3c(N)n[nH]c3c2)nc(N)n1 [GSK2221681] are the same in “%Inh” value: 0% for the first, 0% for the second.

First: CCn1c(-c2nonc2N)nc2c(C#CC(C)(C)O)nc(OCCN)cc21.Cl.Cl [GSK902056]
Second: Cc1occc1-c1nc(N)c(OC[C@@H](N)Cc2c[nH]c3ccccc23)cc1-c1cc2c(C)n[nH]c2cn1 [GSK1660450]
The “%Inh” value of the first is higher: 19% for the first, 0% for the second.

Cl.Cl.NC[C@H](CC1CCCCC1)NC(=O)c1cc(Br)c(-c2ccnc3[nH]ccc23)s1 [GSK1581427] and COc1ccc(C[C@@H](CN)NC(=O)c2cc(Br)c(-c3ccnc4[nH]ccc34)s2)cc1.Cl.Cl [GSK1389063] are the same in “%Inh” value: 0% for the first, 0% for the second.

C[C@@H]1CCN(C(=O)CC#N)C[C@@H]1N(C)c1ncnc2[nH]ccc12 and NC(=O)c1cc(-c2ccccc2)cc2c(C3CCNCC3)c[nH]c12 [GSK301362] are the same in “%Inh” value: 0% for the first, 0% for the second.

First: C=CC(=O)Nc1cc2c(Nc3ccc(F)c(Cl)c3)ncnc2cc1OCCCN1CCOCC1 [GW781483]
Second: O=C(NCCCN1CCOC1=O)c1cnc(NCc2cc(Cl)ccc2Cl)nc1NC1CCCC1
The “%Inh” value of the first is lower: 0% for the first, 26% for the second.

Compared with CC(C)N1C(=O)Cc2cc(Nc3ncc(C(F)(F)F)c(NCc4cccc(S(C)(=O)=O)c4)n3)ccc21, Cl.Cl.NC[C@H](Cc1ccc(C(F)(F)F)cc1)NC(=O)c1cc(Br)c(-c2ccnc3[nH]ccc23)s1 [GSK1487252] is lower in “%Inh” value: 19% for the first, 0% for the second.

Going from Cc1n[nH]c2ccc(-c3cc(OC[C@@H](N)Cc4ccccc4)cnc3-c3ccoc3)cc12.O=C(O)C(F)(F)F.O=C(O)C(F)(F)F [GSK507358] to O=C(NCCNc1ccnc(NCc2ccc(F)cc2)n1)c1cc2ccccc2s1 [GSK1379944], the “%Inh” value falls from 20% to 18%.

Compared with Cc1cc2cn[nH]c2cc1-c1cccc2c(N)c(C(N)=O)nnc12, C[C@H]1Oc2cc(cnc2N)-c2c(nn(C)c2C#N)CN(C)C(=O)c2ccc(F)cc21 is higher in “%Inh” value: 72% for the first, 93.8% for the second.
